# Assay outcomes: PubChem BioAssay, National Center for Advancing Translational Sciences (NCATS)
# Hits are enriched below; roughly 7.9% of the tested compounds scored in any of these assays.
# SW480 rerep – induces DNA re-replication in SW480 colon adenocarcinoma cells; SW480 DNA re-replication, Hoechst DNA content imaging, 48 h; Potency, µM (series often up to 46.1 µM), for inactives: top-dose re-replication activation, hits mostly activators; 1.8% of 340,000 active; also: % of control where 0% means no effect; nearly all actives have a fitted effect of over 55% in size
#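 Hoechst fluorescence of nuclei (405 nm excitation, 500-530 nm emission) measured by plate-scanning imager after 48 hr compound exposure at 37 C; re-replication scored as increased number of nuclei with elevated intensity.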
# KB-3-1 cytotox – kills parental KB-3-1 adenocarcinoma cells; AID 1347075; KB-3-1 viability, CellTiter-Glo ATP luminescence, 72 h; Potency, µM (titrated, usually from 46.1 µM), most hits filed as cytotoxic; 1.4% of 400,000 active; also: % is scaled to controls: 0 for no effect and ±100 for the full control effect; nearly all actives have a fitted effect of over 60% in size
#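 Cells are dispensed, compounds pinned in, plates held at 37 °C for 72 h, then CellTiter-Glo is added and luminescence read after 10 minutes. Cell line: parental KB-3-1 in phenol-red-free DMEM, 10% FBS.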
# HT1080 IDH1KD tx – kills HT-1080 cells with IDH1 knockdown. HT-1080 IDH1 knockdown viability, ATP luminescence, 48 h. AID 686971. 2% of 360,000 active. Potency, µM (titrated, usually from 46.1 µM), for the others: at the top dose activity, negative = toxicity, hits mostly cytotoxic;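 also: 0% = DMSO wells and -100% = cell-free medium wells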
#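 In this qHTS, HT-1080 cells depleted of IDH1 are exposed for 48 h at 37 °C to compound titrations. Toxicity is scored from CellTiter-Glo luminescence, with DMSO as full viability and medium alone as none.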
# KB-V1 MDR tox – KB-V1 MDR subline cytotoxicity; KB-V1 MDR cells viability, CellTiter-Glo, 72 h; Potency, µM (titrated, usually from 46.1 µM), most hits filed as cytotoxic; 3.4% of 400,000 active; also: % is scaled to controls: 0 for no effect and ±100 for the full control effect; nearly all actives have a fitted effect of over 60% in size
#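 Luminescent ATP read-out (CellTiter-Glo, 10 min) measures survival of drug-selected KB-V1 MDR cells after 72 h, 37 degrees C compound exposure. Medium: phenol-red-free DMEM, 10% FBS. Values from fitted concentration-response curves.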
# MCF10A rerep – induces DNA re-replication in MCF 10a normal breast cells; 2.9% of 350,000 active; Potency, µM (highest dose often 46.1 µM), without a hit: at the top dose activity, positive = re-replication, hits mostly activators; MCF 10A DNA re-replication, Hoechst nuclear intensity, 48 h; AID 624296; also: % of control where 0% means no effect; nearly all actives have a fitted effect of over 50% in size
# HT1080NT lethal – kills 2HG-producing HT-1080-NT fibrosarcoma cells | AID 686970 | Potency, µM (series often up to 46.1 µM), for the others: at the top dose activity, negative = less viability, most hits filed as cytotoxic | HT-1080-NT fibrosarcoma viability, CellTiter-Glo ATP luminescence, 48 h | 1.6% of 360,000 active;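 also: NT is the 2HG producing partner of a matched IDH1 knockdown line; 0% = DMSO-treated cells and -100% = media-only wells without cells; nearly all actives have a fitted effect of over 55% in size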
#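 Viability of the 2HG-overproducing fibrosarcoma line after 48 hours of compound exposure at 37 degrees C was determined by luminescence with CellTiter-Glo, and concentration-effect curves were then fitted and categorized.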
# * marks the source's active call; other numbers are inactive results; i = inactive; ? = inconclusive; / = no result shown; [ ] = dose if it differs, or a comment. Calls follow the shape of the dose curve; as a rule, active = well fitted curve in the direction sought with a large enough effect; inconclusive = small, poorly fitted or top-dose-only effect, or another doubt; inactive = no such curve, though single readings can be large; an effect the other way counts as inactive or inconclusive. Potency is read from the fitted curve at half-maximal effect.
SMILES,SW480 rerep,KB-3-1 cytotox,HT1080 IDH1KD tx,KB-V1 MDR tox,MCF10A rerep,HT1080NT lethal
Cc1cccc(C)c1NC(=O)C(c1ccncc1)n1c(=O)c(-c2cc3ccccc3[nH]2)nc2ccccc21 (stereo not given),/,?,18µM*,?,/,21µM*
COc1ccc(NC(=O)COc2cccc3c2CCN(C)C3=O)c(OC)c1,-18%,i,0%,i,-1%,-1%
Cc1ccc(S(=O)(=O)NCC(C)n2nc(C)nc2C)cc1 (stereo not given),-5%,?,1%,i,0%,-6%
CCCC(CNC(C)=O)(C1=CCCCC1)c1ccccc1 (stereo not given),/,i,2%,?,/,1%
CCc1nc(N2CCN(C(=S)NCCCOC)CC2)c2c3c(sc2n1)CCCC3,10%,?,-6%,i,?,?
COc1ccc(OC)c(NC(=O)CN2c3cccc4cccc(c34)S2(=O)=O)c1,0%,i,-6%,5.2µM*,7%,-2%
CCOP(=O)(OCC)c1nc(/C=C/c2ccccc2)oc1NCc1ccc(OC)cc1,?,i,?,i,?,?
Cc1cc(C)c(NC(=O)CN(CC(=O)O)CC(=O)O)c(C)c1Br,0%,/,/,/,3%,/
CN1CCN(C(=O)c2ccc(N(Cc3ccc(Cl)cc3)S(C)(=O)=O)cc2)CC1,?,i,0%[9.24 µM],i,5.8µM*,-21%
Cc1ccc(C[n+]2cc(-c3ccc(Cl)cc3)n3c2CCC3)cc1,2%,6.5µM*,-19%,?,11%,-23%
CCOC(=O)c1cc(S(=O)(=O)N2CCc3ccccc32)cn1C,-1%,i,0%,i,5%,0%
Cc1cc(C)c(NC(=O)C2CCCN(C(=O)c3cnn(-c4ccccc4)c3-n3cccc3)C2)c(C)c1 (stereo not given),/,?,/,i,/,/
Cc1cc(O)ccc1N/C=C/c1onc(C)c1[N+](=O)[O-],9%,i,?,i,3%,16µM*
Cc1ccc(S(=O)(=O)N(CC(=O)NCCC2=CCCCC2)Cc2ccccc2)cc1,?,?,?,18µM*,?,?
CCCCC(=O)NC(c1ccccc1)c1ccc2cccnc2c1O (stereo not given),0.52µM*,?,?,13µM*,?,?
CN1CCCN(C(=O)Cc2c(Cl)cccc2Cl)c2nc3ccccc3nc21,16µM*,i,-17%,i,?,-7%
OC(Cc1ccccc1)c1ncc(-c2ccc(Cl)cc2)[nH]1 (stereo not given),/,?,?,12µM*,/,?
CC(NC(=O)CCC(=O)NC(C)c1ccccc1)c1ccccc1 (stereo not given),?,i,-2%,i,-3%,-22%
CCOC(=O)N1CCC(NC(=O)c2cc(S(=O)(=O)N3CCc4ccccc43)cn2C)CC1,-1%,?,-3%,3.3µM*,0%,4%
CCCc1nc2ccccc2c(C(=O)OCC(=O)NC2CC2)c1CC,4%,?,-3%,?,-2%,-4%
O=c1[nH]c(=O)c2cc([N+](=O)[O-])cc([N+](=O)[O-])c2[nH]1,?,i,-11%,i,-17%,1%
Cc1nn(C)cc1C(=O)Nc1cc(Oc2ccc(Cl)cc2)cc([N+](=O)[O-])c1,22%,21µM*,4%,?,97%,2%
O=C(Nc1ccc(Cl)cc1Cl)c1ccc(-c2ccccc2)cc1,-4%,i,25%,i,1%,?
CC1=CC(C)(C)N(S(=O)(=O)c2ccc(F)cc2)c2ccccc21,21µM*,i,?,i,?,11µM*
C/C(=N\OC(=O)c1c(-c2c(F)cccc2Cl)noc1C)c1nccs1,-60%[1.84 µM],i,6%,i,-21%,4%
SMILES,SW480 rerep,KB-3-1 cytotox,HT1080 IDH1KD tx,KB-V1 MDR tox,MCF10A rerep,HT1080NT lethal
O=C(C=Cc1ccccc1O)c1ccccc1O,?,?,18µM*,?,?,23µM*
CN(C)c1ccc(C=O)cc1Cl,/,i,/,i,/,/
CCOCCCNC(=S)N1CCCN(c2nc3cc(C)ccc3cc2C#N)CC1,5%,i,7%,i,0%,?
O=C(CSc1cccc[n+]1[O-])CSc1cccc[n+]1[O-],6.5µM*,i,0.52µM*,?,-14%,1µM*
COc1cccc(-c2cnc3c(NC(C)=O)cc(-c4cccc(C(=O)NCCN(C)C)c4)cn23)c1,/,i,?,i,/,16µM*
COc1ccc(C[C@@H]2OC3(C=CC(=O)C=C3)O[C@H]2Cc2ccc(OC)cc2)cc1,0.92µM*,2.3µM*,1.3µM*,?,0.73µM*,5.2µM*
Cc1cc(N2CCOCC2)nc2ccc(NC(=O)CCC(=O)N3CCN(c4ccccc4)CC3)cc12,-6%,i,0%,i,1%,5%
CS(=O)(=O)c1ccc(C(=O)N2CCN(Cc3ccccc3)CC2)cc1,-3%,i,0%,i,3%,14%
CC1CN(C(=O)CCS(=O)(=O)c2ccccc2)CC(C)O1 (stereo not given),1%,i,16%,i,18%,-8%
COc1cc(-c2nc3c(c(C)nn3-c3ccccc3)c3cc(OC)c(OC)cc23)ccc1O,16%,?,-3%,?,13µM*,-4%
CCCCCCn1c(SCC(C)C)nc2c1c(=O)[nH]c(=O)n2C,0%,?,-3%,10µM*,0%,-3%
COc1ccccc1NC(=O)c1ccc(-c2ccc(Br)cc2)o1,?,5.8µM*,18µM*,3.3µM*,?,?
Cc1ccccc1C(=O)N1CCCC(CCC(=O)N2CCN(c3ccccn3)CC2)C1 (stereo not given),-6%,i,-23%,i,3%,0%
COc1ccc(C(=O)Nc2nc3n(n2)C(c2ccc(Cl)cc2)C=C(c2ccccc2)N3)cc1OC (stereo not given),/,i,/,i,/,/
CCSc1ccc([C@@H]2[C@@H]3C(=O)N(CC)C(=O)[C@@H]3[C@]3(C(=O)OC)CCCN23)cc1,-1%,i,12%,i,21%,-1%
COc1ccccc1C(=O)Nc1nnc(SCC(=O)Nc2ccc3c(c2)oc2ccccc23)s1,0%,i,-7%,18µM*,3%,-13%
O=C1NC(=Nc2cccnc2)S/C1=C/c1ccc(F)cc1,?,?,?,?,7.3µM*,?
O=C(Cn1ncc(Cl)c(Cl)c1=O)N1CCN(Cc2ccccc2)CC1,15%,?,?,i,4.1µM*,?
Cc1ccc(SCC(=O)OCC(=O)N(C)C2CCS(=O)(=O)C2)cc1C (stereo not given),-1%,i,0%,i,4%,9%
COc1cccc(-c2nn(C)c3sc(C(=O)NCCCN(C)Cc4ccccc4)cc23)c1,16µM*,?,18µM*,i,?,18µM*
